The results in this text go back to PubChem BioAssay (Tox21).

Experiment [1] in a line: Nuclear factor erythroid 2-related factor 2/antioxidant responsive element (Nrf2/ARE) small molecule agonists: luciferase reporter gene qHTS assay in human keratinocytes (AID 1919969; further: nearly all actives have a fitted effect of over 35% in size; further: potency means the concentration at half of the fitted maximal effect). (In a reporter assay the amount or activity of a reporter protein is the signal.)
Experiment [2] has as its target Gonadotropin-releasing hormone receptor (Homo sapiens) (UniProt P30968). Put plainly: Human gonadotropin-releasing hormone receptor (GnRHR) small molecule agonists, calcium flux assay in GnRHR-HEK293 cells (AID 1920063). Further: nearly all actives have a fitted effect of over 35% in size. The gist of the method: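 We seeded human GnRHR-expressing HEK293 cells for 18 hours, loaded them with calcium dye for an hour at 37 C, added test compounds, and recorded fluorescence intensity kinetically for three minutes.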
(In general: A change in cytosolic calcium serves as a functional read-out for many receptors and channels.)

In experiment [3] the target is KiSS-1 receptor (Homo sapiens) (UniProt Q969F8). Put plainly: Human kisspeptin (KISS1R) small molecule agonists, calcium flux assay in KISS1R-HEK293 cells (AID 1920064; active means well fitted activation curve with a large enough effect in the repeat runs). The gist of the method:
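Kinetic calcium assay, 1 s sampling over 3 min at Ex/Em 480/540, in HEK293 cells engineered with human KISS1R; compounds delivered in DMSO after 1 h dye loading.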

Experiment [4] is described as follows: G protein-coupled receptor (GPCR) small molecule agonists, calcium flux assay: HEK293 wild type cell line counter screen (AID 1920065). The procedure, abridged: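 Calcium-sensitive dye, loaded 1 h at 37 C into cells cultured 18 h, reports compound-evoked calcium release as fluorescence (Ex/Em 480/540), measured over 3 min. Agonist mode; 15-point titrations, triplicate.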

A short description of experiment [5]: p53 small molecule agonists, cell-based qHTS assay with human liver microsomes (AID 1963577). The procedure, abridged: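 Cells carrying a p53-responsive bla reporter were rested 5 h (37 C, 5% CO2) before compound transfer. Human liver microsomes plus NADPH, 0.5 mg/mL final apiece, supplied metabolism during the 16 h 37 C exposure.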
For orientation: In qHTS, concentration-response curves come from the screen itself.

Experiment [6] in a line: p53 small molecule agonists, cell-based qHTS assay with rat liver microsomes (AID 1963578). The procedure, abridged: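 Fluorescence from a beta-lactamase reporter under a p53 response element was measured after cells had been incubated 16 h at 37 C with test compound and rat liver microsomes plus NADPH (0.5 mg/mL final each).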
Experiment [7] in a line: p53 small molecule agonists, cell-based qHTS assay with human liver microsomes: qHTS cell viability counter screen (AID 1963579). Further: nearly all actives have a fitted effect of over 45% in size. Further: potency means the concentration at half of the fitted maximal effect. The gist of the method: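 Seed p53RE-bla cells at 4,000 per well; incubate 5 h at 37 C; add compound, human liver microsomes and NADPH; incubate 16 h at 37 C; add CellTiter-Glo; after 30 min at room temperature, read luminescence.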
A short description of experiment [8]: p53 small molecule agonists, cell-based qHTS assay with rat liver microsomes: qHTS cell viability counter screen (AID 1963580). Further: nearly all actives have a fitted effect of over 45% in size. Further: potency means the concentration at half of the fitted maximal effect. The gist of the method: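 In HCT-116 cells carrying a p53 response element-bla reporter, compounds were metabolically activated in situ by rat liver microsomes with NADPH over 16 h. Cell ATP content then served as the cytotoxicity measure.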

Experiment [9] in a line: p53 small molecule agonists, cell-based qHTS assay (AID 1963582; active means well fitted activation curve with a large enough effect in the signal ratio in the repeat runs, not every such curve was filed as active; the % refers to the signal ratio). The procedure, abridged: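 In this cell-based concentration-response screen, a p53 response element drives beta-lactamase; cells received DMSO-borne compounds after 5 h culture and were incubated a further 16 h before FRET substrate development.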
Experiment [10] concerns the target 5-hydroxytryptamine receptor 2A (Homo sapiens) (UniProt P28223). Put plainly: 5-hydroxytryptamine receptor 2A (HTR2A) small molecule antagonists, cell-based qHTS assay (AID 1963586). Further: nearly all actives have a fitted effect of over 45% in size. Further: potency means the concentration at half of the fitted maximal effect. The procedure, abridged: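 Antagonist-mode intracellular calcium assay: DOI (4 nM) added after 5 min compound pre-incubation at room temperature to dye-loaded HTR2A-CHO cells. Fluorescence followed for 3 min, sampled every second.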

For experiment [11] the target is unchanged. Put plainly: 5-hydroxytryptamine receptor 2A (HTR2A) small molecule agonists, cell-based qHTS assay (AID 1963587). Further: nearly all actives have a fitted effect of over 30% in size. The procedure, abridged: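 HTR2A-CHO cells, plated 18 h at 37 C/5% CO2, dye-loaded 1 h at 37 C; compounds in DMSO added by pin tool (agonist mode). Intracellular calcium flux read as kinetic fluorescence on FDSS over 2 min at 1 s intervals.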

Experiment [12] addresses Muscarinic acetylcholine receptor M1 (Homo sapiens) (UniProt P11229). Put plainly: Cholinergic receptor muscarinic 1 (CHRM1) small molecule antagonists, cell-based qHTS assay (AID 1963588). Further: nearly all actives have a fitted effect of over 40% in size. Further: potency means the concentration at half of the fitted maximal effect. The procedure, abridged:
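CHRM1-CHO calcium-flux assay, antagonist mode. Cells were seeded 18 h, dye-loaded 1 h at 37 C and given compound for 5 min at RT, then acetylcholine was added at 50nM. FDSS fluorescence was read 3 min; 15 concentrations, three runs.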

For experiment [13] the target is unchanged. Put plainly: Cholinergic receptor muscarinic 1 (CHRM1) small molecule agonists, cell-based qHTS assay (AID 1963589). Further: nearly all actives have a fitted effect of over 35% in size. The procedure, abridged: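 Measures agonist-induced intracellular calcium rise. Stable human CHRM1 CHO line, 1 h dye load at 37 C, compounds from DMSO, kinetic fluorescence read.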
Experiment [14] in a line: cAMP Responsive Elements (CRE) small molecule agonists, cell-based qHTS assay (AID 1963590). The procedure, abridged:
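A CRE-responsive beta-lactamase reporter in HEK 293T cells was used. Treatment ran 3 h at 37 C; detection used LiveBLAzer B/G FRET substrate for 2 h at room temperature.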

Experiment [15] is described as follows: cAMP Responsive Elements (CRE) small molecule antagonists, cell-based qHTS assay (AID 1963591; active means well fitted inhibition curve with a large enough effect in the signal ratio in the repeat runs, not every such curve was filed as active; the % refers to the signal ratio; further: potency means the concentration at half of the fitted maximal effect). The gist of the method:
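HEK293T cells carrying a CRE-driven beta-lactamase reporter receive compound and NKH477 (0.25 uM final) for 3 h. Fluorescence from LiveBLAzer B/G FRET substrate is read after 2 h at room temperature.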

Experiment [16] concerns the target Beta-2 adrenergic receptor (Homo sapiens) (UniProt P07550). Put plainly: Adrenergic beta2 receptor (ADRB2) small molecule antagonists, cell-based qHTS assay (AID 1963592). Further: nearly all actives have a fitted effect of over 50% in size. Further: potency means the concentration at half of the fitted maximal effect. The gist of the method: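 Cells (CHO, stable ADRB2 overexpression) incubated 18-20hr at 37C; compounds added from DMSO; agonist mix (1nM isoproterenol, 100uM IBMX, 25uM Ro-20-1724) added; 0.5hr RT; d2-cAMP and anti-cAMP-cryptate added; 1hr RT; 665/615 nm read.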

Experiment [17] concerns the target D(2) dopamine receptor (Homo sapiens) (UniProt P14416). Put plainly: Dopamine D2 receptor (DRD2) small molecule agonists, cell-based qHTS assay (AID 1963594). Further: nearly all actives have a fitted effect of over 35% in size. The procedure, abridged:
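HEK293 cells stably expressing DRD2 were cultured 24 h at 37 C, then given Ro20-1724 (0.1 mM final) and compounds for 10 min at room temperature. NKH477 (200nM) was then added for 30 min. cAMP was read by HTRF.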

Experiment [18] has the same target. Put plainly: Dopamine D2 receptor (DRD2) small molecule antagonists, cell-based qHTS assay (AID 1963595; active means well fitted inhibition curve with a large enough effect in the signal ratio in the repeat runs, with a control signal flat; the % refers to the signal ratio). The procedure, abridged:
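HTRF cAMP read-out at 665 and 620 nm emission (340 nm excitation). Antagonist mode: compounds were tested against 12 nM quinpirole in DRD2-HEK293 cells, with 200 nM NKH477 raising cAMP and 0.1 mM Ro20-1724 blocking its breakdown.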

The nature of experiment [19]: p53 small molecule agonists, cell-based qHTS assay: qHTS cell viability counter screen (AID 1963581). Further: nearly all actives have a fitted effect of over 45% in size. Further: potency means the concentration at half of the fitted maximal effect. The gist of the method:
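Following 5 h attachment, HCT-116 p53RE-bla cells took up compound for 16 h at 37 C; the reporter was read with B/G FRET substrate (2 h RT), and viability then via CellTiter-Glo ATP luminescence.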

Experiment [20] concerns the target Beta-2 adrenergic receptor (Homo sapiens) (UniProt P07550). Put plainly: Adrenergic beta2 receptor (ADRB2) small molecule agonists, cell-based qHTS assay (AID 1963593).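 Further: CHO cells stably overexpressing human ADRB2.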 The procedure, abridged:
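CHO cells stably over-expressing ADRB2 were plated overnight at 37C, then dosed with compounds plus a stimulation mix containing 100uM IBMX and 25uM Ro-20-1724 for 0.5hr at room temperature. cAMP was measured by HTRF competition, 1hr.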

Values without a mark were called inactive. Results filed as inconclusive are left out. Calls of active or inactive are those of the source. Unless noted, the call rests on the fitted dose curve.

Gonadotropin-releasing hormone receptor (Homo sapiens), sequence (P30968 whole entry, looked up): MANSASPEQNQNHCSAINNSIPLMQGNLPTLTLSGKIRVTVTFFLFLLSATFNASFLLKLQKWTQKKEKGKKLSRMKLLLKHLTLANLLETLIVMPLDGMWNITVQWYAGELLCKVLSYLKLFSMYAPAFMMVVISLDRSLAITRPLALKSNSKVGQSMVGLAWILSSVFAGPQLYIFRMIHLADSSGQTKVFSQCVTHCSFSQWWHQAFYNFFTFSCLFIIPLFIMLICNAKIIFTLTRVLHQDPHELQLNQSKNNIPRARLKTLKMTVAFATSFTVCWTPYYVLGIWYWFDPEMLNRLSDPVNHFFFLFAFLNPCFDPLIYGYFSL
Muscarinic acetylcholine receptor M1 (Homo sapiens), sequence (P11229 whole entry, looked up): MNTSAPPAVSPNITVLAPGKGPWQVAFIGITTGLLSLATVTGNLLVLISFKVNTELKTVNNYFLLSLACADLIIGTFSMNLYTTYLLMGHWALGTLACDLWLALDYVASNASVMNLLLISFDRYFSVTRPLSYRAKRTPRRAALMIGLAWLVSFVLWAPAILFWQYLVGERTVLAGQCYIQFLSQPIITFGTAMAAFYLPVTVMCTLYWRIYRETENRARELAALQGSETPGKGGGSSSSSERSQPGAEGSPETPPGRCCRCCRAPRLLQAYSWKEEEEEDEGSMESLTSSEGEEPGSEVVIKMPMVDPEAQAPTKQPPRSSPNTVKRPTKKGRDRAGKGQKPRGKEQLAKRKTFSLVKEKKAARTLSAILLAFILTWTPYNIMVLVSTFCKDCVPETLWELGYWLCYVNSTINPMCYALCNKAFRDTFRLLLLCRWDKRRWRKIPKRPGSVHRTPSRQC
KiSS-1 receptor (Homo sapiens), sequence (Q969F8 whole entry, looked up): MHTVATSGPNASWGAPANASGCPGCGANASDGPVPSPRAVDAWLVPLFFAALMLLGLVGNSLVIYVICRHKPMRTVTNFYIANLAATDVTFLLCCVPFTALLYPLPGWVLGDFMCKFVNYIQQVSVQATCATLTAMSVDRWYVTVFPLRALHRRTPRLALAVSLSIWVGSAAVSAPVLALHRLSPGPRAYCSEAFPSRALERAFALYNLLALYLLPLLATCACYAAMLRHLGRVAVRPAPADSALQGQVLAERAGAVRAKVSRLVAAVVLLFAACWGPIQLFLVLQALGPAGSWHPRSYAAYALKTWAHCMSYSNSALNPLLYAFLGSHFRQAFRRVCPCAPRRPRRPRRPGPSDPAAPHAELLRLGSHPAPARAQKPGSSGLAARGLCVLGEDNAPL
Beta-2 adrenergic receptor (Homo sapiens), sequence (P07550 whole entry, looked up): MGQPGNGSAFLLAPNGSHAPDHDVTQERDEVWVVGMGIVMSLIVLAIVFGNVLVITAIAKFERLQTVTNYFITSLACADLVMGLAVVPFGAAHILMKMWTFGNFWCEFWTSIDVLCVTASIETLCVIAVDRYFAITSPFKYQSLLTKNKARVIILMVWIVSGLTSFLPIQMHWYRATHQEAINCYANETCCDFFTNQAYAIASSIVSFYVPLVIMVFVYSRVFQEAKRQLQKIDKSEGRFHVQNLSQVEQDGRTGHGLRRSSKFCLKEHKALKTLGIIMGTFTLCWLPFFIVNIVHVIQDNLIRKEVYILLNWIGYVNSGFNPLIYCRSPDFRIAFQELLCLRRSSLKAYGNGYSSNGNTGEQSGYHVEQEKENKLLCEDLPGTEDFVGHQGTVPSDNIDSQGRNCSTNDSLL
5-hydroxytryptamine receptor 2A (Homo sapiens), sequence (P28223 whole entry, looked up): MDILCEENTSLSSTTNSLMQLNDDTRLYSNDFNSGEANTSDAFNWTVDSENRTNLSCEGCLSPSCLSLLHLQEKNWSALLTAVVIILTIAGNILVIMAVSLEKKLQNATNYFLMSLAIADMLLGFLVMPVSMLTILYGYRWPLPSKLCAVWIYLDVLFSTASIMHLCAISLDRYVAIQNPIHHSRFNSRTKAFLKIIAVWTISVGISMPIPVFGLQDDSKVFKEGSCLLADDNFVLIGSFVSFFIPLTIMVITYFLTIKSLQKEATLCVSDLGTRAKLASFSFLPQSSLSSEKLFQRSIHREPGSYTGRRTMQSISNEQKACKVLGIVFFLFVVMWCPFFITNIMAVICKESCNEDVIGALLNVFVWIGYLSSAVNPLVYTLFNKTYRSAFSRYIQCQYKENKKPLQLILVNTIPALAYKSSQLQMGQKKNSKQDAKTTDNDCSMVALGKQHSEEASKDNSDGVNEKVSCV
D(2) dopamine receptor (Homo sapiens), sequence (P14416 whole entry, looked up): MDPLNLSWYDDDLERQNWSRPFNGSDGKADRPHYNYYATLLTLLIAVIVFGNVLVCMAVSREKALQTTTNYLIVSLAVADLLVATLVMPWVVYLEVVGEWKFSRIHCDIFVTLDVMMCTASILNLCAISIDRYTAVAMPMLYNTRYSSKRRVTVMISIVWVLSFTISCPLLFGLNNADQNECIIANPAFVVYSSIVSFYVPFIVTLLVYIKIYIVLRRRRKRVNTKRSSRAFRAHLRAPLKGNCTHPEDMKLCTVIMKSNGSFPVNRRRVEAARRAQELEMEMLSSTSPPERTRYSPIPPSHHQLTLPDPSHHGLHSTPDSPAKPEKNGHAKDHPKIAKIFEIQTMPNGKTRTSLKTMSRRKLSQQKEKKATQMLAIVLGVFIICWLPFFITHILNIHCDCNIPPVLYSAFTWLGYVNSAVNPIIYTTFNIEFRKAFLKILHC

In the case of `CC(COc1ccc(C(C)(C)C)cc1)OS(=O)OCCCl` (stereo not given), the Potency entry in [1], in experiment [2], in [3], in [4], in experiment [5] and in experiment [6] was “inactive” each time. The Potency entry in experiment [7], in [8], in experiment [9], in experiment [10], in experiment [11] and in experiment [12] was “inactive” each time. Also, the Potency entry in experiment [13], in [14], in experiment [16], in experiment [17] and in [18] was “inactive” each time. Moreover, in experiment [15], the Potency was 43.5 µM (active).

Take `O=C1CCCCCN1SSN1CCCCCC1=O`: in [1], the Potency is 24.3 µM (active). For the same compound, the Potency result in experiment [2], in experiment [3], in [4], in experiment [5], in experiment [6] and in experiment [7] was “inactive” each time. Also, the Potency entry in experiment [8], in [19], in experiment [10], in experiment [11], in [13] and in [15] was “inactive” each time. For the same compound, the Potency entry in [16], in [17] and in experiment [18] was “inactive” each time.

`CNCCCC1c2ccccc2C=Cc2ccccc21`: the Potency result in experiment [1], in experiment [2], in experiment [3], in [4], in [5] and in experiment [6] was “inactive” in each case. In addition, the Potency result in [7], in experiment [19], in experiment [11], in experiment [13], in [14] and in experiment [15] was “inactive” in each case. Also, the Potency entry in experiment [17] was “inactive”. The Potency in [10] was 7.29 µM (active).

`OC12N=C(c3ccccc3)SC1Cc1cc(Cl)ccc12` (stereo not given): the Potency in [1] was 17.2 µM (active). Also, the Potency entry in [2], in experiment [3], in experiment [4], in [5], in [6] and in experiment [7] was “inactive” each time. Also, the Potency entry in experiment [8], in experiment [9], in [10], in [11], in experiment [12] and in experiment [13] was “inactive” each time. For the same compound, the Potency result in experiment [14], in [15], in [17] and in experiment [18] was “inactive” in each case.

Regarding `C=Cc1ccc(O)c(OC)c1`, the Potency in experiment [1] is 48.6 µM (active). The Potency entry in experiment [2], in experiment [3], in experiment [4], in experiment [5], in experiment [6] and in experiment [7] was “inactive” throughout. Besides, the Potency result in experiment [19], in experiment [10], in [11], in experiment [12], in [13] and in [14] was “inactive” throughout. Besides, the Potency result in experiment [15], in [16] and in experiment [18] was “inactive” each time.

Turning to `O=C1c2ccccc2C(=O)c2c(O)c(O)cc(O)c21`, the Potency entry in [1], in [2], in experiment [3], in experiment [4], in experiment [5] and in experiment [6] was “inactive” in each case. Moreover, the Potency entry in experiment [7], in [8], in experiment [19], in experiment [11], in [12] and in [13] was “inactive” in each case. Besides, the Potency entry in experiment [20], in experiment [17] and in experiment [18] was “inactive” throughout.

Turning to `COc1ccc(N=Nc2cc(C)c(N=Nc3ccc(S(=O)(=O)O)cc3)cc2OC)cc1`, the Potency entry in experiment [1], in experiment [2], in [3], in experiment [4], in experiment [5] and in experiment [6] was “inactive” throughout. Moreover, the Potency entry in [7], in [19], in experiment [9], in experiment [10], in [11] and in experiment [12] was “inactive” in each case. The Potency result in [13], in experiment [17] and in experiment [18] was “inactive” each time.

Turning to `CCCCCCCCCCCCCCCCCC[N+](C)(C)Cc1ccccc1`, the Potency entry in experiment [1], in experiment [2], in experiment [3], in [4], in experiment [5] and in experiment [6] was “inactive” throughout. Moreover, the Potency entry in experiment [10], in [13] and in experiment [17] was “inactive” throughout. For the same compound, the Potency in experiment [7] was 46.2 µM (active); in [8], 46.2 µM (active); in experiment [19], 20.6 µM (active); in [12], 0.19 µM (active); in [16], 61.7 µM (active).
